Results filed as inconclusive are left out. The source made the active and inactive calls. The call rests on the fitted dose curve; in most records, active means well fitted curve in the direction sought with a large enough effect; inconclusive means small, poorly fitted or top-dose-only effect, or another doubt; inactive means no such curve, though single readings can be large; an effect the other way counts as inactive or inconclusive.
What was measured:
KB-3-1 = assay: Cytotoxic Profiling of Annotated Libraries Using Quantitative High-Throughput Screening (AID 1296008); conditions: Five cell lines viability, CellTiter-Glo ATP luminescence, 48-72 h; max response: stronger effect = lower value; further: nearly all actives have a fitted effect of over 60% in size; on max response: on the % scale 0 is the no-effect control and ±100 the full control effect
Summary of the method: (§1)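 Cells exposed to compounds for 48 or 72 hr at 37 degrees Celsius. Viability read as ATP-coupled luminescence with CellTiter-Glo after 10 min at room temperature.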

NIH3T3 [1] = assay: as above; conditions: Five cell lines viability, CellTiter-Glo ATP luminescence, 48-72 h; max response: stronger effect = lower value
Summary of the method: as §1

HEK293T [2] = assay: qHTS assay to identify novel small-molecules to repurpose for Merkel cell carcinoma treatment (AID 1296009); conditions: MCC and control cell lines, CellTiter-Glo viability, 72 h; series mostly up to 44.8 µM; further: nearly all actives have a fitted effect of over 60% in size
Summary of the method: (§2)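 Cells were incubated with compound for 72 hr at 37 degree celsius before CellTiter-Glo addition. Luminescence was normalized with no-cell wells as full cytotoxicity and DMSO as baseline.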

C33A = assay: Primary qHTS to identify gynecologic anti-cancer compounds using libraries of approved drugs and bioactive compounds (AID 1345084); conditions: Gynecologic cancer cell panel viability, ATPlite luminescence, 48 h; series mostly up to 57.5 µM; further: on the % scale 0 is the no-effect control and ±100 the full control effect; nearly all actives have a fitted effect of over 55% in size
Summary of the method: (§3)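 Five-point cytotoxicity, 48 h drug exposure at 37 C, 5% CO2, on cells seeded 16 h beforehand. ATP content read by ATPlite luminescence.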

CAOV3 = assay: as above; conditions: Gynecologic cancer cell panel viability, ATPlite luminescence, 48 h; series mostly up to 57.5 µM
Summary of the method: as §3

CASKI = assay: as above; conditions: Gynecologic cancer cell panel viability, ATPlite luminescence, 48 h; series mostly up to 57.5 µM
Summary of the method: as §3

Es-2 = assay: as above; conditions: Gynecologic cancer cell panel viability, ATPlite luminescence, 48 h; series mostly up to 57.5 µM
Summary of the method: as §3

HeLa = assay: as above; conditions: Gynecologic cancer cell panel viability, ATPlite luminescence, 48 h; series mostly up to 57.5 µM
Summary of the method: as §3

Hek293T [3] = assay: as above; conditions: Gynecologic cancer cell panel viability, ATPlite luminescence, 48 h, control line for the selectivity index; series mostly up to 57.5 µM
Summary of the method: as §3

JEG-3 = assay: as above; conditions: Gynecologic cancer cell panel viability, ATPlite luminescence, 48 h; series mostly up to 57.5 µM
Summary of the method: as §3

OV90 = assay: as above; conditions: Gynecologic cancer cell panel viability, ATPlite luminescence, 48 h; series mostly up to 57.5 µM
Summary of the method: as §3

PA-1 = assay: as above; conditions: Gynecologic cancer cell panel viability, ATPlite luminescence, 48 h; series mostly up to 57.5 µM
Summary of the method: as §3

NIH3T3 [4] = assay: qHTS assay to identify novel small-molecules to repurpose for Merkel cell carcinoma treatment (AID 1296009); conditions: MCC and control cell lines, CellTiter-Glo viability, 72 h; at 44.8 µM (top of the series) unless noted; further: nearly all actives have a fitted effect of over 60% in size
Summary of the method: as §2

COc1cc(C2OCC3C(c4ccc(OC5OC(CO)C(O)C(O)C5O)c(OC)c4)OCC23)ccc1O (centres undefined)
inactive: max response (KB-3-1) -0.0986% | max response (NIH3T3 [1]) -0.3% | Potency (HEK293T [2]) | Potency (C33A) | Potency (CAOV3) | Potency (CASKI) | Potency (Es-2) | Potency (HeLa) | Potency (Hek293T [3]) | Potency (JEG-3) | Potency (OV90) | Potency (PA-1)

Cc1ccc(Sc2cncc3sc(C(N)=O)cc23)cc1
inactive: outcome (KB-3-1) | outcome (NIH3T3 [1]) | Potency (HEK293T [2]) | outcome (NIH3T3 [4]) | Potency (CAOV3) | Potency (Es-2) | Potency (HeLa) | Potency (Hek293T [3]) | Potency (OV90) | Potency (PA-1)

COc1ccc([C@@H]2N[C@H](C(=O)O)Cc3c2[nH]c2ccccc32)cc1CN1CCN(c2ccccc2F)CC1
inactive: max response (KB-3-1) -4.47% | outcome (NIH3T3 [1]) | Potency (HEK293T [2]) | outcome (NIH3T3 [4]) | Potency (C33A) | Potency (CASKI) | Potency (Es-2) | Potency (HeLa) | Potency (Hek293T [3]) | Potency (JEG-3) | Potency (OV90) | Potency (PA-1)

NC(=O)[C@H]1CCCCc2c1[nH]c1ccc(Cl)cc21
inactive: max response (KB-3-1) 7.59% | max response (NIH3T3 [1]) 4.7% | Potency (HEK293T [2]) | Potency (C33A) | Potency (CAOV3) | Potency (CASKI) | Potency (Es-2) | Potency (HeLa) | Potency (Hek293T [3]) | Potency (JEG-3) | Potency (OV90) | Potency (PA-1)

C[C@@H]1O[C@@H](O[C@H]2[C@H](O[C@H]3CC[C@@]4(C)C(CC[C@]5(C)C4CC=C4C6CC(C)(C)CC[C@]6(C(=O)O[C@@H]6O[C@H](CO[C@@H]7O[C@H](CO)[C@@H](O[C@@H]8O[C@@H](C)[C@H](O)[C@@H](O)[C@H]8O)[C@H](O)[C@H]7O)[C@@H](O)[C@H](O)[C@H]6O)CC[C@]45C)[C@]3(C)CO)OC[C@H](O)[C@@H]2O)[C@H](O)[C@H](O)[C@H]1O (some centres undefined)
inactive: max response (KB-3-1) 4.12% | max response (NIH3T3 [1]) -6.66% | outcome (HEK293T [2]) inactive [at 9.27 µM] | activity change, negative = cytotoxicity (C33A) -8.84% [at 6.55 µM] | activity change, negative = cytotoxicity (CAOV3) 1.96% [at 6.55 µM] | activity change, negative = cytotoxicity (CASKI) -8.63% [at 6.55 µM] | activity change, negative = cytotoxicity (Es-2) 23.6% [at 6.55 µM] | activity change, negative = cytotoxicity (HeLa) -1.03% [at 6.55 µM] | activity change, negative = cytotoxicity (Hek293T [3]) -5.22% [at 6.55 µM] | activity change, negative = cytotoxicity (JEG-3) -11.6% [at 6.55 µM] | activity change, negative = cytotoxicity (OV90) -14.8% [at 6.55 µM] | activity change, negative = cytotoxicity (PA-1) -4.46% [at 6.55 µM]

CC1=C2CC3OC3(C)CCC3OC3(C)CC2OC1=O (centres undefined)
inactive: outcome (KB-3-1) | max response (NIH3T3 [1]) -7.4% | Potency (HEK293T [2]) | Potency (C33A) | Potency (CAOV3) | Potency (CASKI) | Potency (Es-2) | Potency (HeLa) | Potency (Hek293T [3]) | Potency (JEG-3) | Potency (OV90) | Potency (PA-1)

C=C1C(O[C@@H]2O[C@H](CO)[C@@H](O)[C@H](O)[C@@H]2O)CC2C(C)(C)C(O)CCC2(C)C1CC/C(C)=C\CO (some centres undefined)
inactive: outcome (KB-3-1) | max response (NIH3T3 [1]) -3.89% | Potency (HEK293T [2]) | Potency (C33A) | Potency (CAOV3) | Potency (CASKI) | Potency (Es-2) | Potency (HeLa) | Potency (Hek293T [3]) | Potency (JEG-3) | Potency (OV90) | Potency (PA-1)

COC1=CC(=O)C[C@@H](C)[C@]12Oc1cc(OC)cc(OC)c1C2=O
inactive: max response (KB-3-1) 5.37% | outcome (NIH3T3 [1]) | Potency (HEK293T [2]) | Potency (C33A) | Potency (CAOV3) | Potency (CASKI) | Potency (Es-2) | Potency (HeLa) | Potency (Hek293T [3]) | Potency (JEG-3) | Potency (OV90) | Potency (PA-1)

OC[C@H]1O[C@@H](Oc2cc(O)cc(-c3cc4ccc(O)cc4o3)c2)[C@H](O)[C@@H](O)[C@@H]1O
inactive: max response (KB-3-1) 4.55% | max response (NIH3T3 [1]) 4.16% | Potency (HEK293T [2]) | Potency (C33A) | Potency (CAOV3) | Potency (CASKI) | Potency (Es-2) | Potency (HeLa) | Potency (Hek293T [3]) | Potency (JEG-3) | Potency (OV90) | Potency (PA-1)

COC(=O)[C@@]1(C)CC[C@]2(C(=O)O[C@@H]3O[C@H](CO)[C@@H](O)[C@H](O)[C@H]3O)CC[C@]3(C)C(=CCC4[C@@]5(C)CC[C@H](O[C@@H]6O[C@H](C(=O)O)[C@@H](O)[C@H](O)[C@H]6O)C(C)(C)C5CC[C@]43C)[C@@H]2C1 (some centres undefined)
inactive: max response (KB-3-1) -0.321% | max response (NIH3T3 [1]) 2.66% | outcome (HEK293T [2]) inactive [at 9.27 µM] | activity change, negative = cytotoxicity (C33A) -14.8% [at 11.6 µM] | activity change, negative = cytotoxicity (CAOV3) -1.21% [at 11.6 µM] | activity change, negative = cytotoxicity (CASKI) -4.58% [at 11.6 µM] | activity change, negative = cytotoxicity (Es-2) -0.312% [at 11.6 µM] | activity change, negative = cytotoxicity (HeLa) -10.5% [at 11.6 µM] | activity change, negative = cytotoxicity (Hek293T [3]) -3.38% [at 11.6 µM] | activity change, negative = cytotoxicity (JEG-3) -1.5% [at 11.6 µM] | activity change, negative = cytotoxicity (OV90) -2.61% [at 11.6 µM] | activity change, negative = cytotoxicity (PA-1) -17.6% [at 11.6 µM]

O=c1c2ccccc2nc2n1CCC2O (centres undefined)
inactive: outcome (KB-3-1) | max response (NIH3T3 [1]) 2.87% | Potency (HEK293T [2]) | Potency (C33A) | Potency (CAOV3) | Potency (CASKI) | Potency (Es-2) | Potency (HeLa) | Potency (Hek293T [3]) | Potency (JEG-3) | Potency (OV90) | Potency (PA-1)

CN1C(=O)c2ccccc2-n2c(nc3ccccc3c2=O)/C1=C/c1ccccc1
inactive: outcome (KB-3-1) | max response (NIH3T3 [1]) 3.9% | Potency (HEK293T [2]) | Potency (C33A) | Potency (CAOV3) | Potency (CASKI) | Potency (Es-2) | Potency (HeLa) | Potency (Hek293T [3]) | Potency (JEG-3) | Potency (OV90) | Potency (PA-1)

CC1=C(CC(=O)O)c2cc(F)ccc2C1=Cc1ccc(S(C)(=O)=O)cc1
inactive: outcome (KB-3-1) | max response (NIH3T3 [1]) 4% | Potency (HEK293T [2]) | Potency (C33A) | Potency (CAOV3) | Potency (CASKI) | Potency (Es-2) | Potency (HeLa) | Potency (Hek293T [3]) | Potency (JEG-3) | Potency (OV90) | Potency (PA-1)

Source: PubChem BioAssay (NCATS)
